Experimental data taken from PubChem BioAssay AID488969 (Vanderbilt High Throughput Screening Facility, 2010).
“And” between values parts separate entries of the source, which are not always exact repeats. Identical values can stand only once. In all, about 110,000 compounds were measured (“z-score”: median about -0.1, highest 2% from about 2 on). This is one part of a sample in which the highest values are shown more often than they occur. The source made the active and inactive calls.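 How the source made its calls: active means z-score in the third read window above 3 or below -3; inactive means the rest.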

Biological target: Metabotropic glutamate receptor 8 (Rattus norvegicus) (UniProt P70579)
Assay: mGluR8 Gi/Go-coupled signaling modulation – cell-based, rat, thallium flux, HTS, primary screen (AID 488969)
Conditions: HEK293 rat mGluR8, GIRK (G protein-gated inwardly rectifying potassium channel) thallium flux, FluoZin2; at 10 µM; stronger effect = higher value; submaximal glutamate (EC20) added with thallium

Sequence of Metabotropic glutamate receptor 8 (Rattus norvegicus) (P70579 whole entry, looked up): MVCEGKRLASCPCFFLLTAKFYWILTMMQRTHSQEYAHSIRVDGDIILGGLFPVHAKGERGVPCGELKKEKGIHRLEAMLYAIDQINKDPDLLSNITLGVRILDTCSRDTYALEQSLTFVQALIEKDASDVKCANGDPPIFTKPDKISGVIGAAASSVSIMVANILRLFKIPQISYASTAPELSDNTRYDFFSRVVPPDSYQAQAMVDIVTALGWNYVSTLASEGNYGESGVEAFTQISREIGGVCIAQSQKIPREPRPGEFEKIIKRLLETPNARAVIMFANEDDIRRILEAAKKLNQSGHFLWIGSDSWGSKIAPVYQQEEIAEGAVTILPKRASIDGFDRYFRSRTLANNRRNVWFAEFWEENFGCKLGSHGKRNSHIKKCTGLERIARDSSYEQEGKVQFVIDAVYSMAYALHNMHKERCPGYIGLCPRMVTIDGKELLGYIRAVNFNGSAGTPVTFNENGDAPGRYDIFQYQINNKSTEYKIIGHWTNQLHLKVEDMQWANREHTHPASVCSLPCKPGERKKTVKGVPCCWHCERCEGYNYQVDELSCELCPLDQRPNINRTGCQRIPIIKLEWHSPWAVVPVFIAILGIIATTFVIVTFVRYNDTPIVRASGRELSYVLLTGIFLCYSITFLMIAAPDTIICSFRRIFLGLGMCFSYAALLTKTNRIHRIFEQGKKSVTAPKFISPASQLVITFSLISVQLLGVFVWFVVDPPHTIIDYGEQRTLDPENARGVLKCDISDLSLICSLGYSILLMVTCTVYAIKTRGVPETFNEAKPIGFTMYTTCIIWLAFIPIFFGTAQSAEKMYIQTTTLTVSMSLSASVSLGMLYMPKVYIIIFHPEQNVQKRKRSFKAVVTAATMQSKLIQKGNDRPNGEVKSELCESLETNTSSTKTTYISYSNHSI

Row | Structure (SMILES) | z-score
1 | CNC(=S)SCCOc1ccccc1C | 0.297
2 | CN(C)C(CNS(=O)(=O)c1ccc(Cl)cc1)c1cccnc1 (stereo not drawn) | -0.0299
3 | Cc1cccc(OCC(=O)Nc2sc3c(c2C#N)CCC3)c1 | -0.312
4 | CCOc1ccc2nc(/N=C/c3nc(-c4ccc(Br)cc4)oc3O)sc2c1 | 0.754
5 | Cc1cccc(C(=O)Nc2nnc(-c3ccco3)o2)c1 | 0.11
6 | COC(=O)CCC(=O)Nc1ccc(C)cc1OC(=O)CCC(=O)OC | 0.273
7 | CC(C)C(NC(=O)c1ccccc1NC(=O)c1ccco1)C(=O)O (stereo not drawn) | -0.744
8 | CCOc1cc(/C=N/O)cc(Br)c1OCC | -0.564
9 | O=C(NNS(=O)(=O)c1ccc(F)c(Cl)c1)c1cccc(S(=O)(=O)N2CCOCC2)c1 | -0.0447
10 | CCOC(=O)c1c(-c2ccc(C)o2)csc1NC(=O)COC(=O)c1cccs1 | 0.191
11 | CNC(=S)N/N=C1\C(=O)c2cccc3cccc1c23 | 14.1 (active)
12 | Cc1ccc(C(=O)NC(=S)Nc2ccccc2C(F)(F)F)cc1C | 5.48 (active)
13 | CCCCN(C)C(=S)Nc1ccc(Oc2ccccc2)cc1 | 1.42
14 | COc1cc(/C=C(\C#N)C(=O)Nc2cccnc2)ccc1OC(C)C | 2.99
15 | Nn1c(SCC(=O)Nc2ccc3c(c2)OCO3)nnc1-c1ccc(Cl)cc1 | -0.179
16 | CCOc1ccc2c(c1)c(C(C)=O)c(C)n2-c1ccccc1 | -1.1
17 | COC(=O)c1ccc(C(=O)NC(=S)Nc2nc3c(s2)CCCC3)cc1 | 9.51 (active)
18 | CCc1ccc2c(c1)C1(NN=C(c3ccc(C)cc3)S1)C(=O)N2 (stereo not drawn) | 3.15 (active)
19 | CN(C)c1ccc(C2N(c3ccc(Cl)cc3)C(=O)C3CCCN32)cc1 (stereo not drawn) | -0.129
20 | CCc1nc(N2CCN(S(=O)(=O)c3ccc(Br)cc3)CC2)c2c(C)c(C)sc2n1 | -0.0531
21 | Cc1ccccc1NC(=O)COC(=O)CNC(=O)c1sc2ccccc2c1Cl | -1.08
22 | O=[N+]([O-])c1ccc(O)c(/C=N/n2cnc3ccccc32)c1 | -0.812

Row | Structure (SMILES) | z-score
23 | COc1ccccc1CNCc1cccs1 | 0.411
24 | Cc1ccc(-c2nn(CC(=O)Nc3ccc4c(c3)nc3n4CCOC3)c(=O)c3ccccc23)cc1 | -0.236
25 | COC(=O)c1cccc(NC(=S)Nc2cccc(Cl)c2Cl)c1 | 2.5
26 | Cc1ccc(OC(=S)Nc2ccccc2)c(C)c1 | 3.2 (active)
27 | O=C(NCCOCCOCCNC(=O)c1cccnc1)c1cccnc1 | 0.119
28 | Cc1ccccc1NC1=NC(=S)N(c2ccccc2)C12CCOC(C)(C)C2 (stereo not drawn) | 12.6 (active)
29 | CC1=C(C(=O)Nc2cc(C)ccc2C)C(c2cccs2)NC(=S)N1 (stereo not drawn) | -0.0019
30 | O=c1c(C(c2ccccc2)c2c(O)sc3ccccc3c2=O)c(O)sc2ccccc12 | 7.03 (active)
31 | COc1ccc(C(=O)NC(=S)NNC(=O)CCc2ccccc2)cc1 | 3.38 (active)
32 | CN1CCN(C(=O)Nc2cccc3ccccc23)CC1 | 3.3 (active)
33 | O=C(NCC(=O)N(Cc1cccs1)C(C(=O)NC1CCCC1)c1ccco1)c1cccs1 (stereo not drawn) | 0.741
34 | CCc1ccc(N=c2c([N+](=O)[O-])nn(-c3ccccc3)n2O)cc1 | -0.133
35 | Cc1ccccc1Cn1c(=N)n(CC(=O)c2ccc([N+](=O)[O-])cc2)c2ccccc21 | 0.33
36 | O=C(/C=C/c1cccc([N+](=O)[O-])c1)NCCSc1ccccc1 | -0.3
37 | COC(=O)C1=C(C)NC(C)=C(C(=O)OC)C1C(=O)OCC(=O)N1c2ccccc2CC1C (stereo not drawn) | 0.131
38 | O=C(OC1CCN(c2ncc(C(F)(F)F)cc2Cl)CC1)c1ccc(Cl)cc1 | -0.0974
39 | CCCCn1c(CN(Cc2ccccc2)Cc2ccccc2)nc2c1c(=O)n(C)c(=O)n2C | 3.38 (active)
40 | CCN(CC)S(=O)(=O)c1ccc(NCc2ccccc2)nc1 | -0.962
41 | COc1ccc(-c2nc3ccccn3c2NCc2ccc3c(c2)OCO3)cc1 | -1.02
42 | O=C(NCCN1CCCC1)c1ccc(CS(=O)(=O)c2c(Cl)cccc2Cl)o1 | -0.063
43 | Cc1ccc(-c2c(C)n([O-])c3c([n+]2=O)CCCCC3)o1 | -0.48
44 | CCOC(=O)C(=O)Nc1ccc2c(c1)OCO2 | 0.0617

Row | Structure (SMILES) | z-score
45 | Cc1ccc(C(=O)N/C(=C/c2ccco2)C(=O)Nc2cccc(C)c2)cc1 | -0.287
46 | N#Cc1cc2c(nc1SCc1ccccc1)CCC2 | 0.359
47 | Cc1cc(C)cc(NS(=O)(=O)c2ccc(NC(=S)NC(=O)c3ccc(Br)o3)cc2)c1 | 2.18
48 | COc1ccc(OC)c(N(CC(=O)Nc2cccnc2)S(=O)(=O)c2ccccc2)c1 | -0.398
49 | COCCn1c(SCc2nc(N)nc(Nc3ccccc3C)n2)nc2ccccc2c1=O | -0.279
50 | COc1cc(OC)cc(C(=O)NC(=S)Nc2ccc3c4c(cccc24)CC3)c1 | 0.967
51 | CCc1cccc(NC(=O)Cn2cc3c(n2)CCCC3)c1 | 0.22
52 | C=CCOc1cccc(C2/C(=C(/O)c3ccc(C)cc3)C(=O)C(=O)N2CCN2CCOCC2)c1 (stereo not drawn) | 3.31 (active)
53 | Cc1nn(C)cc1CNC(=O)Nc1ccc(Br)cc1Cl | -0.126
54 | CCCCCNCc1ccc(Br)cc1 | -0.224
55 | O=C(Nc1cccc(O)c1)c1cc2nc(-c3ccccc3)cc(-c3ccccc3)n2n1 | -0.00871
56 | CC1CC(=S)Nc2ccccc2S1 (stereo not drawn) | 1.11
57 | C=CCn1c(SCC)nc2sc3c(c2c1=O)CCc1ccccc1-3 | 0.571
58 | O=C(CN1C(=O)c2cccc3cccc1c23)NCc1ccc2c(c1)OCO2 | -0.178
59 | O=C(NCc1nnc(SCC(=O)N2CCCCCC2)o1)c1ccco1 | -0.474
60 | Cc1cccc(C)c1NC(=S)NC(=O)CCc1ccccc1 | 1.73
61 | CC(C)(C)NC(=O)/C(=C/c1ccco1)c1ccccc1 | -0.0597
62 | CCCOC(=O)NC(CC)COC(=O)Nc1cccc(C)c1C (stereo not drawn) | 3.15 (active)
63 | COc1cc(NC(=O)C2CCCO2)c(OC)cc1Cl (stereo not drawn) | -0.106
64 | COc1cc(NC(=O)c2cc3sccc3n2C)cc(OC)c1 | -0.0259
65 | O=C(NC(C(=O)N/N=C/c1c2ccccc2cc2ccccc12)c1n[nH]c(=O)c2ccccc12)c1ccccc1 (stereo not drawn) | -0.183
66 | CCOCCn1c(=NC(=O)c2cc(Cl)sc2Cl)sc2cc(S(N)(=O)=O)ccc21 | -0.0217

Row | Structure (SMILES) | z-score
67 | Cc1ccsc1/C=N/n1c(-c2ccco2)n[nH]c1=S | 0.377
68 | O=C1CC(N2CCN(c3nc4ccccc4s3)CC2)C(=O)N1c1cccc(F)c1 (stereo not drawn) | -0.276
69 | S=C(Nc1ccc(Cl)cc1)N1CCOCC1 | 0.122
70 | CCOc1ccc(NC(=O)CSc2nccn2C)cc1 | -0.0963
71 | CC(C)c1nc(-c2ccccc2)c(-c2ccccc2)[nH]1 | -0.0702
72 | c1coc(Cn2c(SCc3nc4ccccc4[nH]3)nnc2-c2cccs2)c1 | -0.59
73 | COc1ccccc1OCC(=O)Nc1oc(-c2ccccc2)c(-c2ccccc2)c1C#N | 2.87
74 | Cc1ccc(C(=O)NC(=S)Nc2ccc(S(=O)(=O)N(C)c3ccccc3)cc2)cc1 | 0.95
75 | CCOC(=O)C1=C(CC)Nc2ccccc2N=C1NC(=O)Nc1ccc(Cl)c(Cl)c1 | 5.4 (active)
76 | COc1ccc(OC)c(C(=O)CSc2nccc(-c3ccc(Br)cc3)n2)c1 | -0.268
77 | C/C(=N\OCC(=O)Nc1ccc(F)c(F)c1F)c1cc2ccccc2o1 | -1.92
78 | COc1ccc(C(=O)Cn2nnc(-c3ccccc3F)n2)cc1 | -0.251
79 | O=C(CN1CCOCC1)Nc1ccc(Oc2ccccc2)cc1 | 1.91
80 | Cc1cccc2sc(NC(=O)C3CCN(S(=O)(=O)c4cc([N+](=O)[O-])ccc4Cl)CC3)nc12 | 0.0365
81 | COc1ccccc1NC(=O)C(=O)NNC(=O)c1ccco1 | 2.81
82 | CCOC(=O)c1cncc(C(=O)O)c1 | 1.8
83 | Cc1cccc(C(=O)Oc2csc(=S)n2C(=O)c2cccc(C)c2)c1 | 0.282
84 | C/C=C/c1ccc(OCCOCCOc2cccc3cccnc23)c(OC)c1 | -0.356
85 | CC1(C)CC(=O)c2sc(NC(=O)CN3CCOCC3)nc2C1 | 0.431
86 | O=C(NC(=S)N(Cc1ccccc1)Cc1ccccc1)C1CCCCC1 | 0.526
87 | CCOC(=O)c1ccc(NC(=O)c2ccc(NC(=O)c3ccccc3)cc2)cc1 | -0.341
88 | CC(C)NC(=S)N=Nc1c(O)[nH]c2ccc(C(C)C)cc12 | 0.589

Row | Structure (SMILES) | z-score
89 | Cc1cccc(NC(=O)CN(C)S(=O)(=O)c2cnc[nH]2)c1 | 1.6
90 | CC1CCC(C(=O)NC(C(=O)N2CCc3ccccc3C2)C(C)C)CC1 (stereo not drawn) | -0.269
91 | CCCCN(CC)CCCNC(=O)CS(=O)(=O)Cc1nc(-c2cccc(OC)c2)oc1C | 3.63 (active)
92 | O=C(NC(=S)Nc1ccccc1N1CCOCC1)c1ccc(-c2cc(Cl)ccc2Cl)o1 | 0.0698
93 | CC(C)CCn1c(C(C)O)nc2ccccc21 (stereo not drawn) | -0.257
94 | N#Cc1cnc(SCC(=O)c2ccccc2)nc1N | 0.0176
95 | COC(=O)c1cccc(NC(=S)NCc2ccc(Cl)cc2)c1 | 0.53
96 | COC(=O)NC(=S)Nc1ccc(Oc2ccc(Cl)cc2Cl)c(Cl)c1 | 3.69 (active)
97 | CCCC(=O)NC1C2CC3CC(C2)CC1C3 (stereo not drawn) | 0.313
98 | Cc1ccc(S(=O)(=O)N2CCOCC2)cc1C(=O)Nc1ccc2c(c1)CCC2 | -0.205
99 | Cc1onc(-c2ccccc2)c1C(=O)Nc1cccc2nsnc12 | -0.396
100 | O=C(N/N=C\CCc1ccccc1)c1ccco1 | 0.322
101 | O=C(c1cnccn1)N(c1ccccc1)C1(C(=O)NC2CCCC2)CCCCC1 | 0.00523
102 | CCCN(CCC)C(=O)c1ccccc1C(=O)N(CCC)CCC | -0.328
103 | O=C(Cc1cc(=O)[nH][nH]1)N/N=C/C(Cl)=C/c1ccccc1 | -0.191 and -0.199
104 | CCOc1cc(C2NN=C(c3ccccc3)S2)ccc1OCc1ccc(F)cc1 (stereo not drawn) | 0.745
105 | CCn1c(SCC(N)=O)nc2c(c1=O)C1(CCCC1)Cc1ccccc1-2 | 5.27 (active)
106 | CC1=CC(=O)OC1Cc1ccncc1 (stereo not drawn) | 14.2 (active)
107 | C=CCn1c(N)c(C(=O)Nc2ccccc2OC)sc1=S | 0.333
108 | COc1cc(C2NC(=O)NC(O)(C(F)(F)F)C2C(=O)c2cccs2)ccc1O (stereo not drawn) | -0.852
